MbtI inh: MbtI salicylate synthase inhibitors, primary screen, biochemical, fluorescence intensity; P9WFX0; purified MbtI enzyme, fluorescence intensity read-out; inhibition, % (test concentration not listed); hit rate 0.89% among 100,000; in the data active = inhibition mostly above about 56%, no sharp cut-off; inactive = mostly below about 77%
Mtb MenB inh: M. tuberculosis MenB inhibitors, primary screen, biochemical, absorbance. 1,4-dihydroxy-2-naphthoyl-CoA synthase (Mycobacterium tuberculosis (strain ATCC 25618 / …. MenB enzyme assay, absorbance read-out. inhibition, % (concentration not given with the values). hit rate 0.43% among 100,000; in the data active = inhibition above about 21%, passing the limit was not always enough
Target sequence (P9WNP5 whole entry, looked up): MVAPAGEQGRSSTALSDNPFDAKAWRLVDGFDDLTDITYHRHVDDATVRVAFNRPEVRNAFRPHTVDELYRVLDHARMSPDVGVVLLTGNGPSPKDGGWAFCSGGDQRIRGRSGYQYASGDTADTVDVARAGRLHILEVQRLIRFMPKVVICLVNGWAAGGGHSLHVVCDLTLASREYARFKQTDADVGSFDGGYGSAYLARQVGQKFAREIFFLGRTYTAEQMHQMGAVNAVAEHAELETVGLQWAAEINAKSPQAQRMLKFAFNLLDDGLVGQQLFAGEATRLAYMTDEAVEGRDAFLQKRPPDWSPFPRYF
PV pol inh: poliovirus RdRp elongation inhibitors, primary screen, biochemical, fluorescence polarization, total intensity; poliovirus polymerase elongation; active compounds read low; % elongation, % (compound at 16.7 µg/mL); hit rate 0.66% among 150,000; Genome polyprotein (Poliovirus type 1 (strain Mahoney)), P03300; in the data active = % elongation below about 90%
AID504770: growth inhibition of E. coli YBA685, primary screen, V. cholerae RctB inhibitors; hit rate 0.27% among 130,000; E. coli YBA685 rctB-dependent plasmid, OD600 growth, 3 h; active compounds read low; z-score (concentration not given with the values); AID 504770, 2011; in the data active = z-score below about -2, passing the limit was not always enough
Numbers stand for hits; ! = not confirmed by another sample. This is a sample that favours compounds with a hit; in the whole collection about 1.4% have one here.

How did C=CCn1c(C)cc(C(=O)CSC2=Nc3ccccc3C3CC=NN23)c1C (configuration not stated) do in these assays?
MbtI inh: inactive; Mtb MenB inh: 55; PV pol inh: inactive; AID504770: inactive

What do the screens show for `O=C1NCC(COc2cccc3ccccc23)O1` (configuration not stated)?
MbtI inh: inactive; AID504770: inactive

What do the screens show for `O=C(c1cnoc1)c1cc(Cl)cc(Cl)c1O`?
MbtI inh: inactive; PV pol inh: inactive; AID504770: inactive

How did CC(C)Nc1nc(NC(C)C)nc(C(N)=O)n1 do in these assays?
MbtI inh: inactive; Mtb MenB inh: 35; PV pol inh: inactive; AID504770: inactive

Results for Cc1cc(C)nc(N2CCC(C(=O)Nc3nnc(C(C)C)s3)CC2)n1 ?
MbtI inh: inactive; Mtb MenB inh: inactive; PV pol inh: inactive; AID504770: inactive

What do the screens show for `CCOC(=O)C1CCCN(C(=O)CSc2ccc(NC(C)=O)cc2)C1` (configuration not stated)?
MbtI inh: 66.6; Mtb MenB inh: inactive; PV pol inh: inactive; AID504770: inactive

What do the screens show for `COc1ccc(NC(=O)CC2Sc3ncnn3C2=O)cc1` (configuration not stated)?
MbtI inh: 100; AID504770: inactive

How did COc1ccc(CCN2COc3ccc4c5c(oc4c3C2)C(=O)c2ccccc2C5=O)cc1OC do in these assays?
MbtI inh: inactive; Mtb MenB inh: inactive; PV pol inh: inactive; AID504770: inactive

How did O=C(N=Nc1c(O)n(CN2CCCC2)c2ccccc12)c1ccccc1 do in these assays?
MbtI inh: inactive; Mtb MenB inh: inactive; PV pol inh: inactive; AID504770: inactive

How did S=C(S)N1CCCCC1 do in these assays?
AID504770: -5.2

How did CC(C)Cn1cc(NC(=O)N2CCN(c3cccc(Cl)c3)CC2)c2ccccc2c1=O do in these assays?
PV pol inh: inactive

Results for CCC1CCCCN1C(=O)c1cc(-c2ccc(C)cc2)on1 (configuration not stated) ?
MbtI inh: inactive; Mtb MenB inh: inactive; PV pol inh: inactive; AID504770: inactive

What do the screens show for `O=C(O)c1cn(C2CC2)c2cc(N3CCNCC3)c(F)cc2c1=O`?
MbtI inh: inactive; Mtb MenB inh: inactive; PV pol inh: inactive; AID504770: -3.4

Results for CCOc1ccc(/C=C(\C#N)C(=O)Nc2sc3c(c2C(=O)OC)C(C(=O)OC)CC3)cc1OC (configuration not stated) ?
PV pol inh: 73.0

Results for OC(COCC1COc2ccccc2O1)C[N+]1(Cc2ccccc2)CCCC1 (configuration not stated) ?
MbtI inh: inactive; PV pol inh: inactive; AID504770: inactive

How did Cc1nc(C(F)(F)F)ccc1C(=O)NCC(O)c1ccccc1 (configuration not stated) do in these assays?
MbtI inh: inactive; Mtb MenB inh: inactive; PV pol inh: 88; AID504770: inactive

Results for C=CCN(C)C1CC(=O)N(c2ccc(C)c(Cl)c2)C1=O (configuration not stated) ?
MbtI inh: 95; Mtb MenB inh: inactive; PV pol inh: inactive; AID504770: inactive

What do the screens show for `Cc1nn(CCC#N)c2c1P(=S)(N1c3ccccc3CC1C)/C(=C1\N(C)c3ccccc3C1(C)C)C=N2` (configuration not stated)?
MbtI inh: 57; Mtb MenB inh: inactive; PV pol inh: inactive; AID504770: inactive

What do the screens show for `COC(=O)c1ccc2c(=O)[nH]c(COC(=O)c3cccnc3Nc3ccccc3OC)nc2c1`?
MbtI inh: inactive; Mtb MenB inh: inactive; PV pol inh: inactive; AID504770: -4

What do the screens show for `O=C(NCc1ccccc1)N1CCN(C(c2ccc(F)cc2)c2ccc(F)cc2)CC1`?
MbtI inh: inactive; Mtb MenB inh: inactive; PV pol inh: inactive; AID504770: -2.9

What do the screens show for `CCNc1nc(NCC)nc(N(C)N)n1`?
MbtI inh: inactive; Mtb MenB inh: 32; PV pol inh: inactive; AID504770: inactive

What do the screens show for `Brc1ccc(NCc2ccco2)cc1`?
MbtI inh: inactive; Mtb MenB inh: inactive; PV pol inh: inactive; AID504770: inactive

Results for CCN(CC)S(=O)(=O)c1cccc2c(S(=O)(=O)N(CC)CC)cccc12 ?
AID504770: inactive

Results for COc1ccc(OCC(=O)N(Cc2nc(-c3ccccc3)no2)C2CCCCC2)cc1 ?
MbtI inh: inactive; Mtb MenB inh: inactive; PV pol inh: inactive; AID504770: inactive

Results for CCOC(=O)CCn1cc(/C=C(\C#N)C(N)=S)c(-c2ccccc2)n1 ?
MbtI inh: inactive; Mtb MenB inh: inactive; PV pol inh: 89; AID504770: inactive

Results for O=C1CC2CCC(CN1)N2CC(=O)Nc1ccc(F)cc1 (configuration not stated) ?
MbtI inh: inactive; Mtb MenB inh: inactive; PV pol inh: inactive; AID504770: inactive

How did O=C(Nc1nnc(C(F)(F)F)s1)c1ccccc1 do in these assays?
MbtI inh: 91.5; Mtb MenB inh: inactive; PV pol inh: inactive; AID504770: inactive

How did O=C(CC(Sc1ccc(Br)cc1)C(=O)O)c1ccc(Cl)cc1 (configuration not stated) do in these assays?
Mtb MenB inh: inactive; PV pol inh: 85; AID504770: inactive

How did CS/C(=N/S(=O)(=O)c1ccccc1)N1CCN(c2c(C#N)cccc2C#N)CC1 do in these assays?
MbtI inh: inactive; Mtb MenB inh: inactive; PV pol inh: inactive; AID504770: inactive

Results for COc1cc(C2=Nc3c(c(C)nn3-c3ccccc3)P(=O)(N3CCOCC3)O2)cc(OC)c1OC (configuration not stated) ?
MbtI inh: inactive; Mtb MenB inh: inactive; PV pol inh: inactive; AID504770: inactive

How did CNC(=S)N/N=C/c1cccc(Cl)c1 do in these assays?
MbtI inh: inactive; Mtb MenB inh: inactive; PV pol inh: 13.0; AID504770: inactive

What do the screens show for `CCN(CC(O)c1cccc(O)c1)C(=S)Nc1ccc(S(=O)(=O)N2CCOCC2)cc1` (configuration not stated)?
MbtI inh: inactive; Mtb MenB inh: inactive; PV pol inh: inactive; AID504770: inactive

What do the screens show for `COc1ccc(CNCc2cccs2)c(OC)c1OC`?
MbtI inh: inactive; Mtb MenB inh: inactive; PV pol inh: inactive; AID504770: inactive

What do the screens show for `OCC1CCCN(c2ncnc3sc(-c4ccccc4)cc23)C1` (configuration not stated)?
MbtI inh: inactive; Mtb MenB inh: inactive; PV pol inh: inactive; AID504770: inactive

What do the screens show for `Cc1c(C(=O)O)oc2ccc3nc(N(C)C)sc3c12`?
MbtI inh: inactive; Mtb MenB inh: inactive; PV pol inh: inactive; AID504770: inactive

How did Cc1cccn(Cc2c(Cl)cccc2Cl)c1=O do in these assays?
MbtI inh: inactive; Mtb MenB inh: inactive; PV pol inh: inactive; AID504770: inactive

How did O=S1(=O)CCC(n2nnnc2-c2ccccc2)C1 (configuration not stated) do in these assays?
AID504770: -2.75

Results for CCN1CCN(CCC(=O)Nc2ccc(C)cc2)CC1 ?
MbtI inh: inactive; Mtb MenB inh: 37; PV pol inh: inactive; AID504770: inactive

How did c1ccc2[nH]c(SN3CCCCC3)nc2c1 do in these assays?
MbtI inh: 97; Mtb MenB inh: inactive; PV pol inh: inactive; AID504770: inactive

Results for CSc1ncc2c(n1)-c1ccccc1N(Cc1ccccc1)S2(=O)=O ?
PV pol inh: -15.0

How did COc1nncc(-c2cnnc(SC)n2)n1 do in these assays?
Mtb MenB inh: inactive; PV pol inh: 15; AID504770: -2
